Bioassay records as filed in PubChem.
This is a sample that favours compounds with a hit; in the whole collection about 12% have one here.
HP1b chromo inh: HP1-beta chromodomain-methylated histone interaction inhibition; P83916; AlphaScreen HP1-beta / biotin-H3K9me3 peptide binding; actives 0.56% (n = 390,000); AID 540317; Potency, µM (top dose mostly 114 µM), for inactives: top-dose activity change, negative = inhibition, actives largely listed as inhibitors; further: potency means the concentration at half of the fitted maximal effect; nearly all actives have a fitted effect of over 70% in size
Target sequence (P83916 whole entry, looked up): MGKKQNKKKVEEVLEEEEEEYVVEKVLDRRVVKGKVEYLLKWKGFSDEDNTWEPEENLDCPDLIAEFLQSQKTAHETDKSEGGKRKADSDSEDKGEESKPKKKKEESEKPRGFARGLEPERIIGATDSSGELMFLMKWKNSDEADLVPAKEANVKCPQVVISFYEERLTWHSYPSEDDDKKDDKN
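HP1-beta protein (50 nM final) preincubated 30 min at room temperature with biotinylated H3(1-18)K9me3 peptide (50 nM) in PBS pH 7.4, 0.01% Tween-20, then compound added for 30 min. AlphaScreen streptavidin donor/nickel chelate acceptor beads (10 ug/mL final), 30 min dark, luminescence read.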
PLK1 PBD block: PLK1 (human) polo-box domain binding inhibition; P53350; Plk1 PBD binding of FITC phosphopeptide, fluorescence polarization; actives 2.8% (n = 360,000); AID 720504; Potency, µM, for the others: max response, negative = inhibition, most hits filed as inhibitors; further: potency means the concentration at half of the fitted maximal effect; series mostly up to about 57 µM; on the % scale 0 is the no-effect control and ±100 the full control effect; nearly all actives have a fitted effect of over 65% in size
JMJD2A Tudor inh: JMJD2A Tudor domain (human) inhibition | AlphaScreen JMJD2A-Tudor / H3K4me3 peptide binding | actives 4.4% (n = 390,000) | AID 504339 | O75164 | Potency, µM (series often up to 114 µM), inactives show at the highest dose activity change, negative = inhibition, most hits filed as inhibitors; further: potency means the concentration at half of the fitted maximal effect; on the % scale 0 is the no-effect control and ±100 the full control effect; nearly all actives have a fitted effect of over 50% in size
BAZ2B block: blocks human BAZ2B | AlphaScreen BAZ2B-H3K14Ac peptide displacement | Potency, µM (titrated, usually from 114 µM), inactives show at the top dose activity change, negative = inhibition, most hits filed as inhibitors | actives 4.4% (n = 360,000); further: potency means the concentration at half of the fitted maximal effect; on the % scale 0 is the no-effect control and ±100 the full control effect; nearly all actives have a fitted effect of over 60% in size
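Compounds, titrated to a top concentration of 110 uM, were incubated 30 min at room temperature with preformed BAZ2B/acetyl-K14 H3 peptide complex (50 nM each). Proximity signal was measured by AlphaScreen after 20 min with beads.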
G9a inh: G9a (human) methyltransferase inhibition. Q96KQ7. G9a H3K9 monomethylation, AlphaScreen, 2 h. Potency, µM (doses to about 102 µM), for inactives: top-dose activity, negative = inhibition, actives largely listed as inhibitors. actives 8.8% (n = 350,000). AID 504332; further: potency means the concentration at half of the fitted maximal effect; on the % scale 0 is the no-effect control and ±100 the full control effect; nearly all actives have a fitted effect of over 75% in size
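G9a (20 nM) preincubated 15 min RT with compounds, then 500 nM biotinylated H3K9 peptide and 20 uM SAM added; 2 h RT reaction. Monomethyl-H3K9 product detected by AlphaScreen with anti-H3K9me1 antibody, streptavidin donor and anti-rabbit IgG acceptor beads.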
PI5P4Ka inh: inhibitors of human PI5P4K alpha; actives 1.2% (n = 330,000); P48426; AID 652105; max response, %; PI5P4Kalpha enzyme, ADP-Glo luminescence, 60 min; stronger effect = lower value; active means max response of -50% or lower; inconclusive means between -30% and -50%; inactive means -30% or higher; further: value at the top dose of about 77 µM; on the % scale 0 is the no-effect control and ±100 the full control effect
Target sequence (P48426 whole entry, looked up): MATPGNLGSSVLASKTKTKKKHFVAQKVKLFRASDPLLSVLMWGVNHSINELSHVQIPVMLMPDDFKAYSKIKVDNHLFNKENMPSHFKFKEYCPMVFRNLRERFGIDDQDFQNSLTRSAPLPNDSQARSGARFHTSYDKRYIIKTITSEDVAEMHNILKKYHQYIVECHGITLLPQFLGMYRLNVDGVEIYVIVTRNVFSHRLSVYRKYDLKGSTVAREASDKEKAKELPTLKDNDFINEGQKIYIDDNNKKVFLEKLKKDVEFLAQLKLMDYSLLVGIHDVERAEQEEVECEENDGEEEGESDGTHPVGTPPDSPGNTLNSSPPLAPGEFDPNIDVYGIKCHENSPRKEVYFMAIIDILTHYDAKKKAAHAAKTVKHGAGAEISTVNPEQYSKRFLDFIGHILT
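Human PI5P4Kalpha with substrate in 0.038 M HEPES pH 7.4, 0.28 mM EGTA, 0.1% CHAPS, 5% DMSO; reaction started with 5 microM ATP (final), 60 min at room temperature. ADP formed read by ADP-Glo luminescence.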
Active calls of the source: *; ? = inconclusive; · = not tested or not shown; [ ] = remark or other dose. Unless noted, the call rests on the fitted dose curve; in most records, active means well fitted curve in the direction sought with a large enough effect; inconclusive means small, poorly fitted or top-dose-only effect, or another doubt; inactive means no such curve, though single readings can be large; an effect the other way counts as inactive or inconclusive.

SMILES	HP1b chromo inh	PLK1 PBD block	JMJD2A Tudor inh	BAZ2B block	G9a inh	PI5P4Ka inh
COCCCNC(=O)C[C@H]1C[C@H](C(=O)N2CCOCC2)[C@@]2(CCC3CCCC3)c3[nH]c4cc(-c5ccco5)ccc4c3CCN2C1=O	?	-7.3%	79.4µM*	·	·	-5.5
CCOc1ccc2nc(NC(=O)c3cnc(C)cn3)sc2c1	34.9%	-7.4%	-18.1%	-0.8%	44.7µM*	-15.4
CCOC(=O)c1ccc(NC(=O)c2nc[nH]c2C(=O)N[C@@H](C)CO)cc1	·	-8.7%	·	·	·	-3.7
Cn1cc(/C=C2\SC(=S)N(NC(=O)c3cccc(Cl)c3)C2=O)c2ccccc21	47.9%	?	-15.4%[11.4 µM]	?	0.6%[12.7 µM]	2.1
CCN1C(=O)/C(=C/c2cccs2)SC1=Nc1ccc(OC)cc1	-14.4%	-3.2%	?	-1.2%	·	6.4
COC(=O)NCC(c1ccco1)N1CCN(c2ccc(OC)cc2)CC1 (stereo not drawn)	58.9%	-1.4%	-7.4%[11.4 µM]	·	?	3.1
CCSC1=N/C(=C\C=C2/Oc3ccccc3N2CC)C(=O)S1	?	47.9%	35.5µM*	31.6µM*	12.6µM*	-0.7
Cc1nc2c3ccccc3nc(NNC(=O)CCC(=O)NCCC(C)C)n2n1	37.2%	-1.8%	7.7%	-1.3%	50.1µM*	-2.0
CC(C)OCCCn1c(=O)c2ccccc2n2c(-c3ccccc3)nnc12	5.1%	·	50.1µM*	50.1µM*	?	·
COc1cccc2c1C1(O)C2CCCCCCCCCC12OCCCO2 (stereo not drawn)	17.9%	-10.6%	-4.2%	·	·	-5.3
CCC(C)[C@H]1CNCCN1CCc1cc(C(F)(F)F)cc(C(F)(F)F)c1 (stereo partly drawn)	25.6%	-5.3%	-34.5%	50.1µM*	-19.5%[2.33 µM]	4.3
O=c1c2ccccc2[nH]c(=S)n1Cc1cccnc1	-22.3%	26.7µM*	28.2µM*	0.7%	-7.5%[59 µM]	·
OCCc1ccc(O)cc1	12.9%	-7.2%	-20.9%	-5.1%	-4.6%[59 µM]	1.0
CCN(CC)S(=O)(=O)c1ccc2c(c1)nc(CCC(=O)Nc1ccc(N3CCOCC3)cc1)n2C	-6.3%	-10.7%	-30.9%	-29.9%	44.7µM*	?
Cc1cc(NC(=O)CSc2ccc3nnc(-c4cccc(F)c4)n3n2)no1	24.3%	-23.4%	-0.6%	-2.4%	22.4µM*	·
O=[N+]([O-])c1cccnc1N1CCCCC1	-10.1%	-6.1%	?	-27.9%	5.7%	1.2
O=C(O)CCC(=O)C(=O)O	·	·	·	·	7.2%[59 µM]	·
C=CCNc1oc(-c2cccc3ccccc23)nc1C#N	-17.1%	1.1%	-6.6%	?	?	·
CCC(C)NS(=O)(=O)c1ccc(S(=O)(=O)N2CC=C(c3ccc(F)cc3)CC2)cc1 (stereo not drawn)	?	?	?	-25.9%	10µM*	-4.3
O=C(CCn1c(=S)[nH]c2ccccc2c1=O)NCC1CCCO1 (stereo not drawn)	41.4%	-5.5%	50.1µM*	1.2%	?	·
CC1(C(=O)NS(=O)(=O)c2cccc(C#N)c2)CCN1C(=O)Cc1ccccc1Cl (stereo not drawn)	·	-9.8%	·	·	·	-18.8
CC1(c2ccco2)NC(=O)NC1=O (stereo not drawn)	-15.6%	23.8µM*	-2.3%[11.4 µM]	-3.5%	20.2%[59 µM]	-11.4
C/C=C/c1cccc(-c2nc(C(=O)N3CCN(C)CC3)cc3c2[C@@H](CCO)N(C(=O)NC(C)C)C3)c1	·	-0.6%	·	·	·	1.3
Cc1ccnc(SCc2cc(=O)c(OC(=O)c3cccs3)co2)n1	32.2%	-12.8%	-14.0%	6.0%	-1.8%	10.3
O=C(O)c1cccc(NC(CNS(=O)(=O)c2ccc(Cl)cc2)c2ccccc2)c1 (stereo not drawn)	6.3%	-13.1%	-22.8%	79.4µM*	?	0.8
SMILES	HP1b chromo inh	PLK1 PBD block	JMJD2A Tudor inh	BAZ2B block	G9a inh	PI5P4Ka inh
COc1cc(C(=O)Nc2ccc(NC(=O)c3ccc(Br)cc3)cc2)cc(OC)c1OC	40.6%	·	-14.4%	3.4%	-10.8%[59 µM]	·
Cc1n[nH]c(C)c1NC(=O)CSc1nnnn1-c1cccc(F)c1	29.6%	-9.9%	-5.7%	·	·	10.3
CCNc1ncc2nc(-c3ccc(F)cc3)c(=O)n(-c3ccc(OC)cc3)c2n1	·	·	·	·	0.2%[0.501 µM]	·
CCCOc1ccc(OCCN2CCCC(C)C2)cc1 (stereo not drawn)	38.8%	2.8%	?	56.2µM*	14.1µM*	0.0
COc1ccc(N=c2cc(-c3ccc(OC)cc3)oc3ccccc23)cc1	-62.7%	-2.6%	39.8µM*	28.2µM*	14.1µM*	7.4
Cc1ccc(NC(=O)CCc2ccc(S(=O)(=O)N3CCOCC3)cc2)c(O)c1	12.0%	3.7%	-11.7%	·	·	6.7
Cc1nc(NC(=O)c2ccco2)sc1-c1csc(Nc2ccc(Cl)cc2)n1	-7.7%	-12.0%	?	?	11.9%[0.501 µM]	-14.4
O=c1[nH]c(SCc2cccc([N+](=O)[O-])c2)nc2[nH]ncc12	20.5%	-3.8%	-15.4%	-19.8%	-1.9%	-4.8
CCOc1cc(N2CCOCC2)c(OCC)cc1NC(=O)CC12CC3CC(CC(C3)C1)C2	-52.4%	-0.3%	44.7µM*	35.5µM*	12.6µM*	-6.6
O=C(CNCC1CCCO1)Nc1ccccc1-n1cccc1 (stereo not drawn)	4.4%	-16.7%	5.01µM*	50.1µM*	8.91µM*	·
CCOc1ccc(CCNC(=O)Cn2nnc(-c3ccccc3Cl)n2)cc1OCC	18.7%	·	2.6%	-12.3%	-4.0%[59 µM]	·
O=c1c(Cl)c(Cl)cnn1Cc1nnc(-c2ccccc2Br)o1	32.5%	?	-9.7%	11.5%	-13.2%	-57.2*
Cc1ccc2c(c1)c1c3n2CCN(C(=O)c2ccc(C(F)(F)F)cc2)C3CCC1 (stereo not drawn)	-6.7%	·	?	28.2µM*	?	·
Cc1ccccc1C(=O)N1CCN(CCNC(=O)C(=O)Nc2ccc(Br)cc2)CC1	7.9%	-16.1%	-4.4%	-10.0%	·	6.6
O=C(O)CSc1nc2ccccc2[nH]1	11.8%	26.7µM*	?	-6.3%	?	-8.9
Cc1ccc(-c2nc3cnccn3c2Nc2ccc3c(c2)OCCO3)o1	-27.4%	-5.7%	?	?	10µM*	-5.7
COc1ccccc1NC(=S)N1CCn2cccc2C1c1cccnc1 (stereo not drawn)	-0.1%	-5.7%	-21.7%	-33.4%	56.2µM*	-1.3
CCOC(=O)c1ccc(N2Cc3ccccc3C2=N)cc1	48.3%	-4.0%	9.0%	13.2%	6.4%	-6.5
CCCCC(=O)Nc1cccc(NC(=S)NC(=O)C(C)C)c1	5.1%	-11.1%	?	0.6%	28.2µM*	-6.5
CCN1CCN(CCOc2ccccc2OCc2ccccc2)CC1	?	-12.3%	12.6µM*	22.4µM*	20µM*	-1.0
CC(=O)c1ccc(NC(=O)C2CCN(c3nnc(C)c4c(C)n(-c5ccccc5)nc34)CC2)cc1	24.4%	·	?	?	-48.3%[59 µM]	·
CO[C@H]1C=CO[C@@]2(C)Oc3c(C)c(O)c4c(O)c(c5c(c4c3C2=O)NC2(CCN(CC(C)C)CC2)N=5)=NC(=O)C(C)=CC=C[C@H](C)[C@H](O)[C@@H](C)[C@@H](O)[C@@H](C)[C@H](OC(C)=O)[C@@H]1C	·	·	·	39.8µM*	?	·
CCOC(=O)C1(N(CC)CC)Sc2cc(C)ccc2NC1=O (stereo not drawn)	5.5%	-22.5%	-8.7%[57.1 µM]	?	?	3.5
